Common to all, as to test: DAPPL (digital affinity profiling via proximity ligation, sequencing); 10 mM Tris-HCl pH 7.5, 50 mM NaCl, 1 mM DTT, 4% glycerol, room temperature, 30 min; GST-TFs on glutathione beads, 16-mer random dsDNA library, 0.1% formaldehyde crosslink after washing; high values mean tight binding
In one experiment the target is T1, FEV (Homo sapiens, UniProt Q99581 1-238).
T1 sequence: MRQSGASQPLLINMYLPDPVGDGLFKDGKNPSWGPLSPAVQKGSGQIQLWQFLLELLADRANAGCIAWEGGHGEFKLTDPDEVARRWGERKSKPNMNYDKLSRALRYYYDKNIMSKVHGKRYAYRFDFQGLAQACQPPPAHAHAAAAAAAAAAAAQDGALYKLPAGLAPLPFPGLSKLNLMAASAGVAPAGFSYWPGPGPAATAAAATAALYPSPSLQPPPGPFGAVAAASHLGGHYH
The conditions noted are these: protein: recombinant; tags: N-terminal GST; dsDNA, one strand shown. The method in brief:
(§1)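 Human transcription factors were made in yeast as GST fusions, captured on glutathione beads and barcoded with DNA. With a tag-only sample included, the pool was incubated with 200 nmole of a random double-stranded 16-mer DNA library in Tris/NaCl/DTT/glycerol buffer at room temperature for 30 min, then crosslinked with 0.1% formaldehyde after washing, ligated by proximity, amplified and sequenced. For binding signal, each hexamer's read frequency for a factor is divided by its frequency for the tag-only sample.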

The target of another experiment is ETV5 (Homo sapiens, UniProt P41161 1-510). As to conditions: protein: recombinant; tags: N-terminal GST; dsDNA, one strand shown. An outline of the steps:
as §1

The next experiment addresses HSF1 (Homo sapiens, UniProt Q00613 1-529). The conditions noted are these: protein: recombinant; tags: N-terminal GST; chain copies: 3; dsDNA, one strand shown. The method in brief: as §1
The target of another experiment is T2, SPIC (Homo sapiens, UniProt Q8N5J4 1-248).
T2 sequence: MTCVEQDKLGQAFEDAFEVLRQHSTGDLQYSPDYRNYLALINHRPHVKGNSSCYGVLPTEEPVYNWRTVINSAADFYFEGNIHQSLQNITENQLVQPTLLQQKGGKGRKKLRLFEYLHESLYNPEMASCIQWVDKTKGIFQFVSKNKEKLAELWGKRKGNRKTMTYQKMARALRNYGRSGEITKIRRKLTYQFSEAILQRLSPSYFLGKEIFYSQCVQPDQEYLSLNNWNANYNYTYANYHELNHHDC
As to conditions: protein: recombinant; tags: N-terminal GST; dsDNA, one strand shown. The method in brief:
as §1

For another experiment, the target named is ELF4 (Homo sapiens, UniProt Q99607 1-663). As to conditions: protein: recombinant; tags: N-terminal GST; dsDNA, one strand shown. An outline of the steps:
as §1

For the next experiment, the target named is T3, ELK4 (Homo sapiens, UniProt P28324-2 1-405).
T3 sequence: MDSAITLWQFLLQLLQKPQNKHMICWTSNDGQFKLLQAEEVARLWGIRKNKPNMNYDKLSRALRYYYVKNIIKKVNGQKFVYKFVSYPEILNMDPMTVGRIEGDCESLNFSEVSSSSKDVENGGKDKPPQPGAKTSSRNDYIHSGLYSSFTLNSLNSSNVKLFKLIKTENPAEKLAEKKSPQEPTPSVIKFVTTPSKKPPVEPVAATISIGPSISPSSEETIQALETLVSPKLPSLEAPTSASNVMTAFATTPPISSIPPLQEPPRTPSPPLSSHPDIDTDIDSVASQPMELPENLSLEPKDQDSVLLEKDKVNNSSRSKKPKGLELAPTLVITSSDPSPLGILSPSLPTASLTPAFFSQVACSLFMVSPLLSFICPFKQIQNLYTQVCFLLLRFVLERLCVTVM
The conditions noted are these: protein: recombinant; tags: N-terminal GST; dsDNA, one strand shown. An outline of the steps:
as §1

A further experiment concerns the target T4, ETV2 (Homo sapiens, UniProt O00321 1-342).
T4 sequence: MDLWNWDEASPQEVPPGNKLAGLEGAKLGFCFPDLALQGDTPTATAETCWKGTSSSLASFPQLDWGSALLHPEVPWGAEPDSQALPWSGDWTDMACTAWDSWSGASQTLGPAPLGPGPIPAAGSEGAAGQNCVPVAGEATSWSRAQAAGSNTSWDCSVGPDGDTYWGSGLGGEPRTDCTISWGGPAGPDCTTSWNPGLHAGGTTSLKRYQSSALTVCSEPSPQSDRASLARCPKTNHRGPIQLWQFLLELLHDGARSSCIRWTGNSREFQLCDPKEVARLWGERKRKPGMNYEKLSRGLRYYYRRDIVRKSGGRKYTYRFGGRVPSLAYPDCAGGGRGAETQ
The conditions noted are these: protein: recombinant; tags: N-terminal GST; dsDNA, one strand shown. An outline of the steps: as §1

Another experiment deals with T5, ELF3 (Homo sapiens, UniProt P78545 1-371).
T5 sequence: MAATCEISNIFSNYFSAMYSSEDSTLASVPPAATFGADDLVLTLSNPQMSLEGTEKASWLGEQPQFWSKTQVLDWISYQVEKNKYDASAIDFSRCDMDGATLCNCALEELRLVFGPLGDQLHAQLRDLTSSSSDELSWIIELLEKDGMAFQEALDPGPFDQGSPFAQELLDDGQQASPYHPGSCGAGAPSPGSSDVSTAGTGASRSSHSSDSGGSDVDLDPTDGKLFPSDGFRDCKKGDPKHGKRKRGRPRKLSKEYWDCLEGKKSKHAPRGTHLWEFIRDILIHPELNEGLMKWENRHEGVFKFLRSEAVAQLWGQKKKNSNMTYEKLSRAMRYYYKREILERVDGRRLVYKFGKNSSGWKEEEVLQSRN
As to conditions: protein: recombinant; tags: N-terminal GST; dsDNA, one strand shown. The method in brief: as §1

Another experiment deals with CRX (Homo sapiens, UniProt O43186 1-299). The conditions noted are these: protein: recombinant; tags: N-terminal GST; dsDNA, one strand shown. The method in brief: as §1
A further experiment has as its target ETV1 (Homo sapiens, UniProt P50549 1-477). The conditions noted are these: protein: recombinant; tags: N-terminal GST; dsDNA, one strand shown. The method in brief: as §1
In a further experiment the target is T6, ERF (Homo sapiens, UniProt P50548 1-548).
T6 sequence: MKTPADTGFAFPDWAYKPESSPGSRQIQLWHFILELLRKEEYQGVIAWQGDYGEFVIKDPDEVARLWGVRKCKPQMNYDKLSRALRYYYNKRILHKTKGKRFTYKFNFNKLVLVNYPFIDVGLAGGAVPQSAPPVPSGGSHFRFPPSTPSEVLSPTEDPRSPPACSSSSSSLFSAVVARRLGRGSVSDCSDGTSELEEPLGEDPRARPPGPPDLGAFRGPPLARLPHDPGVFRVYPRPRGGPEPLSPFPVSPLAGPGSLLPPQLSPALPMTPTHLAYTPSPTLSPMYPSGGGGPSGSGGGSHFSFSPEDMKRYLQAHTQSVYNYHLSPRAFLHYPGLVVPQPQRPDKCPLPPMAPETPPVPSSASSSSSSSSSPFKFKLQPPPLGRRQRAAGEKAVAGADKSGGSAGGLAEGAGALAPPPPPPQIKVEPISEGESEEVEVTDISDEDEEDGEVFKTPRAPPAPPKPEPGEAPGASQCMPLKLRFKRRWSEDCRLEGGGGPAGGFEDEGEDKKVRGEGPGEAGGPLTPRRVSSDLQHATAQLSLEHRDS
The conditions noted are these: protein: recombinant; tags: N-terminal GST; dsDNA, one strand shown. The method in brief: as §1

The target of a further experiment is T7, ETV3L (Homo sapiens, UniProt Q6ZN32 1-361).
T7 sequence: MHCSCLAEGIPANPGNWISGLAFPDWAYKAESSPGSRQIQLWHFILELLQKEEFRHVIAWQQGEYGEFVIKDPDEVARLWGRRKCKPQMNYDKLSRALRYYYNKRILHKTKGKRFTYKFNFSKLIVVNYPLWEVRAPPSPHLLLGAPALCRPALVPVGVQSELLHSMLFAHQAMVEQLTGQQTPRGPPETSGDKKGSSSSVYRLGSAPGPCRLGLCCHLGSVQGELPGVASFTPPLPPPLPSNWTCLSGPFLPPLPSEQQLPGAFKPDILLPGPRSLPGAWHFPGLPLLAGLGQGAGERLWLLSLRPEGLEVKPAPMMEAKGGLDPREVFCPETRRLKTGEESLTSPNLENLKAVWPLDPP
As to conditions: protein: recombinant; tags: N-terminal GST; dsDNA, one strand shown. The method in brief: as §1

For the next experiment, the target named is T8, ETS2 (Homo sapiens, UniProt P15036 1-469).
T8 sequence: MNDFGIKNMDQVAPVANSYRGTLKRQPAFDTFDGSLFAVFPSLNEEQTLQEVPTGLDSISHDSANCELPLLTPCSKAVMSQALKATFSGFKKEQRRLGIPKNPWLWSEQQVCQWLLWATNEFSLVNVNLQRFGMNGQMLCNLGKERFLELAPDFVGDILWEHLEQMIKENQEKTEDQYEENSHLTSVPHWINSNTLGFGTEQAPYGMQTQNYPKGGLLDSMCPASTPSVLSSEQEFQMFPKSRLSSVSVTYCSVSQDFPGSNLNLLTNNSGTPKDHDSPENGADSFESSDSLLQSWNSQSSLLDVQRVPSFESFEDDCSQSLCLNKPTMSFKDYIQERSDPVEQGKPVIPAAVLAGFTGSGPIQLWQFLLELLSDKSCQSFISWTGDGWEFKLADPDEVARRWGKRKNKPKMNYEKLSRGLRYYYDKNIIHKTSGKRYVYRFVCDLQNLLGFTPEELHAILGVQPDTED
As to conditions: protein: recombinant; tags: N-terminal GST; dsDNA, one strand shown. An outline of the steps: as §1

The target of another experiment is T9, SPDEF (Homo sapiens, UniProt O95238 1-335).
T9 sequence: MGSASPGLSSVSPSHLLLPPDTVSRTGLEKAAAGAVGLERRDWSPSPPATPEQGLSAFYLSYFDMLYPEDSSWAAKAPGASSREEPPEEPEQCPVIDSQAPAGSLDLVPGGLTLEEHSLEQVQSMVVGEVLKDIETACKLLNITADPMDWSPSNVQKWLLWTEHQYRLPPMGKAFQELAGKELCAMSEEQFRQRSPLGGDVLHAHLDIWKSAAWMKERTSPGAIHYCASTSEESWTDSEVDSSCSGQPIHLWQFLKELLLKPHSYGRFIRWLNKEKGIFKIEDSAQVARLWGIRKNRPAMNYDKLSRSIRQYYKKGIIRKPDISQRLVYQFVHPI
As to conditions: protein: recombinant; tags: N-terminal GST; dsDNA, one strand shown. The method in brief: as §1

The target of the next experiment is T10, ETV7 (Homo sapiens, UniProt Q9Y603 1-341).
T10 sequence: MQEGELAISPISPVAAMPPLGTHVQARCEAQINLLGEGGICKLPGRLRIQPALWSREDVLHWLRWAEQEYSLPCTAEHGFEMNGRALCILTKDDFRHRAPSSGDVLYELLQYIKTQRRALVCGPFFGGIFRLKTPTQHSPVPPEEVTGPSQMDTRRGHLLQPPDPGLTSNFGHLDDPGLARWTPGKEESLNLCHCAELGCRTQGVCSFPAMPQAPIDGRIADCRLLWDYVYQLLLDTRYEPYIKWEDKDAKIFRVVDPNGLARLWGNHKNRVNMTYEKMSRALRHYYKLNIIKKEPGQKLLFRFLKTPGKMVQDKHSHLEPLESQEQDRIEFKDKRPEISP
The conditions noted are these: protein: recombinant; tags: N-terminal GST; dsDNA, one strand shown. An outline of the steps:
as §1

The target of another experiment is T11, ELF5 (Homo sapiens, UniProt Q9UKW6-2 1-255).
T11 sequence: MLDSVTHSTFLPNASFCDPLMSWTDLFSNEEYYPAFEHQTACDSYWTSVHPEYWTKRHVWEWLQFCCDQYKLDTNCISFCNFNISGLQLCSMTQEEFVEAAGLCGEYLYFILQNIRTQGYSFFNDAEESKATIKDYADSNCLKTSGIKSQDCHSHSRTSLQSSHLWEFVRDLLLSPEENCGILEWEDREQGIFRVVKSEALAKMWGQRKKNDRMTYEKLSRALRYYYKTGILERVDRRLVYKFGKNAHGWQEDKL
As to conditions: protein: recombinant; tags: N-terminal GST; dsDNA, one strand shown. The method in brief:
as §1

The target in another experiment is T12, ETV3 (Homo sapiens, UniProt P41162-2 1-143).
T12 sequence: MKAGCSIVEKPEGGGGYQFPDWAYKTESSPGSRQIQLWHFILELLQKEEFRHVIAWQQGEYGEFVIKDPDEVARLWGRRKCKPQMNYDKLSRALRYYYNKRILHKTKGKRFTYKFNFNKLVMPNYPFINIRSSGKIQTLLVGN
As to conditions: protein: recombinant; tags: N-terminal GST; dsDNA, one strand shown. An outline of the steps:
as §1

A further experiment deals with ETV6 (Homo sapiens, UniProt P41212 1-452). As to conditions: protein: recombinant; tags: N-terminal GST; dsDNA, one strand shown. An outline of the steps: as §1
ETV6, sequence (P41212 whole entry): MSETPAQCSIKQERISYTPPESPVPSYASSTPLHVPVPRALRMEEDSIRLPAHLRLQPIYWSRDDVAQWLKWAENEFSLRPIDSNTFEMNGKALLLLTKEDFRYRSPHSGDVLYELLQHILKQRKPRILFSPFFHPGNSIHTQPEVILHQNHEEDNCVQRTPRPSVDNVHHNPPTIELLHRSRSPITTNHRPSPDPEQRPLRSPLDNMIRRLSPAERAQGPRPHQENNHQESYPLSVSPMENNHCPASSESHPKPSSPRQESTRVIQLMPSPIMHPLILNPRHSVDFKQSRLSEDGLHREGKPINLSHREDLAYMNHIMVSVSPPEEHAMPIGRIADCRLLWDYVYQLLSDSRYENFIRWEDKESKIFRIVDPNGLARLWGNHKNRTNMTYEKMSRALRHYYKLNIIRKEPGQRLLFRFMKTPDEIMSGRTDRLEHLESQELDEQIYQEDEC

ELF4, sequence (Q99607 whole entry): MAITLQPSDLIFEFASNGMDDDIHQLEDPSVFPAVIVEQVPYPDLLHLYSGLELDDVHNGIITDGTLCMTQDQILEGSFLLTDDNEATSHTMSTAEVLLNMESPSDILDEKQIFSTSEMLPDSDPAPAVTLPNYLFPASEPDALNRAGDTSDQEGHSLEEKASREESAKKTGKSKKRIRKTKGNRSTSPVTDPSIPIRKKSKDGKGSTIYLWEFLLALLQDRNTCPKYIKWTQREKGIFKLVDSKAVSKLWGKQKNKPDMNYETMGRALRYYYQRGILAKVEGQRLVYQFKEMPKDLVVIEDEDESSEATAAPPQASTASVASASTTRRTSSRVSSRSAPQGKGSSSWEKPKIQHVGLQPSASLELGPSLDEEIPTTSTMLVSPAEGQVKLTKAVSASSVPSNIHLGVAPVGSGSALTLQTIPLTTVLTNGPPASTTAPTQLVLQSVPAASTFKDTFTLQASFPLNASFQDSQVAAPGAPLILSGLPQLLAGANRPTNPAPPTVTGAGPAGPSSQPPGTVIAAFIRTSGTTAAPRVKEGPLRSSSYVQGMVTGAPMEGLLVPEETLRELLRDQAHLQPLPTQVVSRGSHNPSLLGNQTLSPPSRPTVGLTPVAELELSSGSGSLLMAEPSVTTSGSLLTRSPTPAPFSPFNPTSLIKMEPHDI
HSF1, sequence (Q00613 whole entry): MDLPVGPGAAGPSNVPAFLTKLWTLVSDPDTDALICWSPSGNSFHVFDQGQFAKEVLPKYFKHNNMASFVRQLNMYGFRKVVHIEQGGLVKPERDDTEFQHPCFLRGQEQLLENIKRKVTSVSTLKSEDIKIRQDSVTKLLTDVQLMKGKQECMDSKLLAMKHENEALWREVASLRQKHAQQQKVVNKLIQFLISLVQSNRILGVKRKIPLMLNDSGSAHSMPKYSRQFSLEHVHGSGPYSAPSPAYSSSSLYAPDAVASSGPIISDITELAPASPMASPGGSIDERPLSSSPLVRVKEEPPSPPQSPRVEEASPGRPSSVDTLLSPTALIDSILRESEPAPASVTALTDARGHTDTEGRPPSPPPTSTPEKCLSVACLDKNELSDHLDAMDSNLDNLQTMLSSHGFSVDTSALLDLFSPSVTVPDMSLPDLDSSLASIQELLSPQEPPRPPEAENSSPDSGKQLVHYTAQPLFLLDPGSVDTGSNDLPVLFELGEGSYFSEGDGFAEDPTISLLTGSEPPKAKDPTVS
CRX, sequence (O43186 whole entry): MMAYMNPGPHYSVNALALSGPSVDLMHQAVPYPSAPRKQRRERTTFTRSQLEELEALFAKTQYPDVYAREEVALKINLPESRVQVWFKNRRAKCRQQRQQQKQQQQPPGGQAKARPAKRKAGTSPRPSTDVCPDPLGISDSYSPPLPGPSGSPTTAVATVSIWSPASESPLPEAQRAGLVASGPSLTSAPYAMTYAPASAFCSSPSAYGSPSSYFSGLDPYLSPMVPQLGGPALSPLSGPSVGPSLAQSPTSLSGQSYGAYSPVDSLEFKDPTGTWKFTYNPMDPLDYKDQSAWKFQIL
ETV5, sequence (P41161 whole entry): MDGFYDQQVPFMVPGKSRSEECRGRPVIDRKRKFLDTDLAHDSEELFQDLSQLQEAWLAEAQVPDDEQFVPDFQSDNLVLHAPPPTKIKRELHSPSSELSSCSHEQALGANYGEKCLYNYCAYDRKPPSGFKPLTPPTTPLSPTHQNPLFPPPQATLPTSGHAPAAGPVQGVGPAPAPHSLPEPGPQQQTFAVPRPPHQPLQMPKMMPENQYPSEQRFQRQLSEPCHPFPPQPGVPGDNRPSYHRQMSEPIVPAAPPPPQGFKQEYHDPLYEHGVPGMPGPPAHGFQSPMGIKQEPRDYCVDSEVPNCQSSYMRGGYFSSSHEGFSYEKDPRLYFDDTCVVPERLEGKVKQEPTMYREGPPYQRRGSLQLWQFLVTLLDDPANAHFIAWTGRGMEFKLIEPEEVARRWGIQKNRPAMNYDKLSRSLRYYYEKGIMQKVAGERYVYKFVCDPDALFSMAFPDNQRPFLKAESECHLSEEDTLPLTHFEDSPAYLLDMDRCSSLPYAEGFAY
ETV1, sequence (P50549 whole entry): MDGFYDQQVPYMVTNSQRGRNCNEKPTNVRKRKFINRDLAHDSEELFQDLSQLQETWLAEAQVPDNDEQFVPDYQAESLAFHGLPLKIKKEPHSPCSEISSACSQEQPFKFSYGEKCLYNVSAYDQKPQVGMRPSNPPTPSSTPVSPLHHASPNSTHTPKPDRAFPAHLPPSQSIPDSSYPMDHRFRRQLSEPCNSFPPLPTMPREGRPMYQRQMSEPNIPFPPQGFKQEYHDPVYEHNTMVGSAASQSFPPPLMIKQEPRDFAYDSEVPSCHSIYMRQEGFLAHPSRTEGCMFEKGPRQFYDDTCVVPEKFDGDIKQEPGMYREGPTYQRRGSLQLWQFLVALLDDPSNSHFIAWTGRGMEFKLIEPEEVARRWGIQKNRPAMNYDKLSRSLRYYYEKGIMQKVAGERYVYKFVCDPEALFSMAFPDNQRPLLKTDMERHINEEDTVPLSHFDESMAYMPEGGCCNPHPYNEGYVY

For the sequence TAGTAT, the binding signal with FEV is 1.28 fold enrichment (6-mer frequency, TF over GST control); with ETV5 it was 1.33 fold enrichment (6-mer frequency, TF over GST control); with HSF1, 1.55 fold enrichment (6-mer frequency, TF over GST control); with SPIC, 1.43 fold enrichment (6-mer frequency, TF over GST control); with ELF4, 1.3 fold enrichment (6-mer frequency, TF over GST control); with ELK4 it was 1.31 fold enrichment (6-mer frequency, TF over GST control). Further, the binding signal with ETV2 is 1.34 fold enrichment (6-mer frequency, TF over GST control); with ELF3 it was 1.3 fold enrichment (6-mer frequency, TF over GST control); with CRX, 1.68 fold enrichment (6-mer frequency, TF over GST control); with ETV1 it was 1.23 fold enrichment (6-mer frequency, TF over GST control); with ERF, 1.29 fold enrichment (6-mer frequency, TF over GST control); in the experiment with ETV3L, 1.23 fold enrichment (6-mer frequency, TF over GST control). For the same sequence, the binding signal is 1.27 fold enrichment (6-mer frequency, TF over GST control) in the experiment with ETS2; 1.15 fold enrichment (6-mer frequency, TF over GST control) in the experiment with SPDEF; 1.44 fold enrichment (6-mer frequency, TF over GST control) with ETV7; 1.25 fold enrichment (6-mer frequency, TF over GST control) in the experiment with ELF5; 1.26 fold enrichment (6-mer frequency, TF over GST control) with ETV3; 1.29 fold enrichment (6-mer frequency, TF over GST control) with ETV6.

These data come from paper PMC7862700, “An all-to-all approach to the identification of sequence-specific readers for epigenetic DNA modifications on cytosine”.
